# Reference: the supplement of paper PMC10105736
# A number with no mark means an inactive call.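 Rule for the calls: active = MAPPIT score above the 99th percentile of random reference set scores in the same batch; inactive = at or below it.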
# B1: Fkbp12 (protein)
# chain: MGVQVVPIAPGDGSTYPKNGQKVTVHYTGTLDDGTKFDSSRDRNKPFKFTIGKGEVIRGWDEGVAQLSVGQRAKLICSPDYAYGSRGHPGVIPPNSTLTFDVELLKVE
# B2: z (protein)
# chain: MSAQGEGGGAGGSGGGGAGSDGGGNAGQSSTGSGTVAVTNGGNSSAKNQLPLTPRFTAEEKEVLYTLFHLHEEVIDIKHRKKQRNKYSVRETWDKIVKDFNSHPHVSAMRNIKQIQKFWLNSRLRKQYPYRDGSSSNLSSGSAKISSVSVSVASAVPQQQQQQHHQQHDSVKVEPEYQISPDASEHNPQADTFDEIEMDANDVSEIDEDPMEQQQQQQQEAQAQAQAQAQAQAQVQSAAAEMQKMQQVNAVAAAAAANATMINTHQINVDQISAEKLTLNDLLHFKTARPREEIILIKHPEATATQIHTIPTQAQQHPMATITAGGYNQQIISEIKPQQITLAQYQAQQQQQAQAQAQAQAQAQAQAQAQAQAQAQAQQLAQQQLAAAQHQQLAAAVQVHHQQQQQQQAAVAVQQQQAAAAAAVKMQLTAATPTFTFSALPTVTAATTVPAAVPVPVATASSGSANSVAVNTSTASSVSINNTSLGGGGGNGATNSSATAADSFEERMNYFKIREAELRCKEQQLATEAKRIELNKAQDELKYMKEVHRLRVEELTMKIRILQKEEEQLRKCSTS
# B3: RpLP2 (protein)
# chain: MRYVAAYLLAVLGGKDSPANSDLEKILSSVGVEVDAERLTKVIKELAGKSIDDLIKEGREKLSSMPVGGGGAVAAADAAPAAAAGGDKKEAKKEEKKEESESEDDDMGFALFE
# B4: tut (protein)
# chain: MDFESKYCTSQVNGTITITTRKVLDENLKSLLDEGKGELFLSCIPRNHSCSPRWIVEVASELGEVYIMRYKIDFSGNSRGYAYLQYINVDLKESAMQYLPMRFRQLCMCLRVEPSTNNRELVLKNVESSLRPWQVYQEMLKIHPFTIVRVYEYQLDQFFYIFEYRNNDSAASAHQRVRNSIRKFGEHAHISWLTAENILSRASGSFCFQREVSQNRTRRVPPRQKGCFKF
# B5: PI31 (protein)
# chain: MESGSTAKTGDFFYGWDLLYKTVKADVSKKSDLLIALVHFLLTKHYNFRCVGVGDDKTLPEEEGSELLPDSWNDDDTKYSLRYVHDKMLYLLLGHITEGSLLINLLDINTKKVSNICVEPETLVPEVKGGITTIMPSASEIVERYRRELLDPVFTGNSREVTTQTTNSPRPIGSDPDPLRIGEPRRGGSFIPSAFEPRPFGFPDVGRGDLDPLGRGGHGNLFSFPSRPNMGPGPVPRFDPFNPLNPNRPGQGGINPDHMRPPDWNPDYYM
# B6: Cdk12 (protein)
# chain: MHASSAAATALVEYSDVSSEDFSDQEAGDLDADAGKGAGNIKKPKPAPDNQFSKGRLDAKPDKEGYDNYRSRRAEDSSDPVAAGSRQTSSSEATNPREEPSQASNTSKDELWGREIYMSSDSIDTDELEAEMKRQKRKKQKKEKHKHKSKKKSKKRKKKRAKSYSSIDSMSDNDINALLDRRYTPPTAPSKSNERTVSAAPSSFTPHNLKESSSPATPPPVRRPNTNSNYYGESSLETANSALGSNLQVTVTNKQSISNRLRSPPPSSRSSGNGPRFGNSPRTPPPSHYSSSGGGGVGSGSVVRDSRSSRYVNSPHKEDVSAHHRSSHDHGYQGRYSGAGSSSHDTRKVKRLSPELDRYNHQPSTPPHKRRKFSDGREVGLGNFEHSRHHSGKYERYSRDRYSRRSSRSPSVQHSRSRQSPSGGLSSGSNAFRHGGSHKHKYGTTVSSTPSHTTRTSKRASGTGTSGDRYSRSPRTSSRYMESSPPSPVGASGSHHYHHRRSPRMRQRTRGDSRRRSPSSASSESSASRSRSPTSRDLKHKREEYIKKISETSLFAELVKDRHKRQKALKEIIERQEENSNSNSNGALTINDNSSSVDGNTPNAADGRSAPGSGTPAAASTTSNGLQALGSKPDLDLNNIPMPNKQNDSVVSNPASNADVPDSVAQLKQPLLVPPFSASKNNIKPKSLTSLPLPPGMNVLDLAGARSPSPGQKKESDEKNVTSSGSANKSVLNLPMPPVIPGSEELSGDDDVIDSPEDFDAPAVGTVHGHGGGPGTTRQRPVILNRRDSRNNVRDWGERCVDVFEMIAQIGEGTYGQVYKARDHHTNDMVALKKVRLEHEKEGFPITAVREIKILRQLNHRNIVNLHEIVTDKQDAVEFRKDKGSFYLVFEYMDHDLMGLLESGMVDFNEENNASIMKQLLDGLNYCHKKNFLHRDIKCSNILMNNRGKVKLADFGLARLYNADDRERPYTNKVITLWYRPPELLLGEERYGPSIDVWSCGCILGELFVKRPLFQANAEMAQLETISKICGSPVPAVWPNVIKLPLFHTLKQKKTHRRRLREDFEFMPAPALDLLDKMLDLDPDKRITAEDALRSPWLRKINPDEMPTPQLPTWQDCHELWSKKRRRQMREQQESLPPTVIASTKYQQHGATMVGDA
# B7: M6 (protein)
# chain: MSKVKNLLAKMLQRFGKNSSQADSQRYDSLEEIAQNQANERMLRATQVGLEEHLVICLETEAGSFYWHSQ
# Key:
# Test in all cases: MAPPIT interaction score (arbitrary units); higher = stronger binary interaction signal, active = hit call of the paper
# CG14282 = conditions: MAPPIT configuration: N-C; pair source set: RRS
# CG14074 = conditions: MAPPIT configuration: N-N
# Su(var)2-10 = conditions: MAPPIT configuration: N-C; pair source set: screen_3
# TrxT = conditions: MAPPIT configuration: N-N; pair source set: screen_2
# CG13965 = conditions: MAPPIT configuration: N-C; pair source set: screen_4
# CG14190 = conditions: pair source set: RRS
# CG42512 = conditions: pair source set: RRS
# GstO3 = conditions: MAPPIT configuration: N-N; pair source set: DPIM
# CG14464 = conditions: MAPPIT configuration: N-N; pair source set: RRS
# CG1416 = conditions: MAPPIT configuration: N-N; pair source set: DPIM
# 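Note: HEK293T cells with Epo stimulation, STAT-responsive firefly luciferase reporter, fold induction versus unstimulated cells divided by the larger fold induction of two negative controls lacking either bait or prey.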
binder,measurement,setting,value
B1,MAPPIT interaction score,CG14282,-0.281
B2,MAPPIT interaction score,CG14074; pair source set: screen_2,-0.404
same,MAPPIT interaction score,Su(var)2-10,1.09
same,MAPPIT interaction score,TrxT,-0.122
B3,MAPPIT interaction score,CG13965,2.1
B4,MAPPIT interaction score,CG14190; MAPPIT configuration: N-C,0.351
same,MAPPIT interaction score,CG14190; MAPPIT configuration: N-N,-0.511
same,MAPPIT interaction score,CG42512; MAPPIT configuration: N-C,-0.391
same,MAPPIT interaction score,CG42512; MAPPIT configuration: N-N,0.0427
B5,MAPPIT interaction score,CG14074; pair source set: screen_1,-0.274
same,MAPPIT interaction score,GstO3,0.447
B6,MAPPIT interaction score,CG14464,0.381
B7,MAPPIT interaction score,CG1416,-0.155
